High-throughput results (PubChem BioAssay)
KinaseGlo FLuc – counter-screen: inhibitors of Kinase-Glo firefly luciferase; Potency, µM (series often up to 38.3 µM), actives largely listed as inhibitors; Kinase-Glo luciferase, ATP luminescence, 8 min; hit rate 0.28% among 200,000; AID 1379; note: nearly all actives have a fitted effect of over 60% in size
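Light output from Kinase-Glo luciferase with luciferin and 10 uM ATP in 50 mM imidazole pH 7.2, KCl, MgCl2, Tween 20, BSA; compound pin-delivered, 8-min ambient incubation, then luminescence read.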
Gal4-VP16 FLuc – Gal4-VP16 reporter inhibition counter-screen. Drosophila S2 Gal4-VP16 UAS-luciferase, luminescence, 20 h. AID 2546. Potency, µM (highest dose often 53.6 µM), hits mostly inhibitors. hit rate 3.5% among 310,000;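 note: Gal4-VP16 expression switched on by copper sulfate through the metallothionein promoter; nearly all actives have a fitted effect of over 50% in size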
RORg inh – ROR gamma (mouse) transcription inhibition; hit rate 5.4% among 310,000; Potency, µM (series often up to 53.6 µM), usual class: inhibitors; Drosophila S2 Gal4-RORgamma UAS-luciferase reporter, 20 h; note: nearly all actives have a fitted effect of over 60% in size
Target sequence (P51450 whole entry, looked up, the tested form may be a part): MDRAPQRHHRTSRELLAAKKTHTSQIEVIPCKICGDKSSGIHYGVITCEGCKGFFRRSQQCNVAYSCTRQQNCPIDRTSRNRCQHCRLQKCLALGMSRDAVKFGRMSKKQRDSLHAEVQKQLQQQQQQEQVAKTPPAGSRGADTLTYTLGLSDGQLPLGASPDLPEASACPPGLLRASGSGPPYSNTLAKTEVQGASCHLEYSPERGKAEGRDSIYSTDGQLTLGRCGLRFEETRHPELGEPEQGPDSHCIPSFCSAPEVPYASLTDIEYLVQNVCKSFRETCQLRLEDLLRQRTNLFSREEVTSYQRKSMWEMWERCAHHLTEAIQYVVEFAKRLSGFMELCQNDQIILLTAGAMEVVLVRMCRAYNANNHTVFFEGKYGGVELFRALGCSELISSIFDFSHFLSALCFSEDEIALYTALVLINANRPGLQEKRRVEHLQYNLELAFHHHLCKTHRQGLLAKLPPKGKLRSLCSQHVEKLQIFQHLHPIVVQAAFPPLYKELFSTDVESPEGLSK
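ROR gamma transcriptional activity was tracked as Gal4-UAS luciferase output in stably transfected Drosophila Schneider cells, with compound added 1 hr before 700 uM copper sulfate induction and a 20 hr ambient-temperature incubation.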
Hits are given with their value; - = inactive; ? = inconclusive; . = no result shown; [ ] = remark or other dose. A selection: hits, their analogues and other compounds. The true share with any hit is near 6.4%. Calls come from the whole dose curve; as a rule, active = well fitted curve in the direction sought with a large enough effect; inconclusive = small, poorly fitted or top-dose-only effect, or another doubt; inactive = no such curve, though single readings can be large; an effect the other way counts as inactive or inconclusive.

SMILES	KinaseGlo FLuc	Gal4-VP16 FLuc	RORg inh
O=[N+]([O-])c1ccc(C=Nc2ccc(Cl)c([N+](=O)[O-])c2)s1	-	-[10 µM]	?
Cc1ccc(N2CCCC2=O)cc1S(=O)(=O)N1CCOCC1	.	-	-
COc1ccc2c(c1)-c1nc(NC(=O)c3ccco3)sc1CC2	-	-	-
COC(=O)C1=C(C)N(Cc2ccccc2)C(=NCCc2cccnc2)N[C@H]1c1ccc(Br)cc1	.	-	?
COc1ccccc1CNC(=O)Cn1cccc1C(=O)c1ccccc1C	.	-	-
S=C(Nc1ccccc1Cl)NC1CCN(Cc2ccccc2)CC1	-	-	-
C/C(=N\NC(N)=O)C1CC(Cc2ccccc2)C(=O)O1 (centres undefined)	.	-	-
Cc1ccc(Cn2ncc(Cl)c(Cl)c2=O)cc1	-	?	?
COc1ccc(/C=N/NS(=O)(=O)c2ccc(F)cc2)cc1CN1CCSCC1	.	-	-
CCCn1c(NC(=O)c2ccccc2Br)nc2ccccc21	-	2.82µM	0.355µM
Oc1ccc(Cl)cc1C1=NNC(c2ccc(Cl)cc2)C1 (centres undefined)	-	16µM	8.9µM
Cn1c(=O)c2c(nc(Sc3ncccn3)n2Cc2ccc(Cl)cc2)n(C)c1=O	-	16µM	-
O=C(Nc1nccs1)c1ncc(Cl)c(Cl)c1Cl	.	4µM	7.9µM
CCc1cc(-c2n[nH]c(C)c2-c2ccc3c(c2)OCCO3)c(O)cc1O	-	?	13µM
CNC1=C([N+](=O)[O-])CC([N+](=O)[O-])=C(N2CCNCC2)N1C	-	-	-
CC(NC(=S)Nc1ccc(Cl)cc1Cl)C(c1cccs1)N1CCCC1 (centres undefined)	-	?	11µM
Cc1cccc(C)c1NC(=S)NNc1ncc(C(F)(F)F)cc1Cl	-	?	7.9µM
COc1ccc(-n2c(-c3ccccc3)nnc2-c2ccc(Cl)cc2)cc1	-	-	-
CC(=O)Nc1cc(CN2CCCCC2)c(O)c2ncccc12	-[7.66 µM]	.	.
COC(=O)c1ccc2nc(Nc3nc4ccc(F)cc4s3)sc2c1	-	3.5µM	0.14µM
COc1ccc(-c2ccc(F)cc2)cc1C1C2C=CCC(C)C2C(=O)N1Cc1ccccc1 (centres undefined)	.	-	-
COc1ccc(NC(=S)NCCc2ccc(Cl)cc2)c(OC)c1	-	11µM	4.5µM
Cc1ccccc1C(=O)O/N=C(\N)Cc1cccs1	.	?	7.94µM
CC(=O)Nc1ccc(Nc2nc(-c3ccccc3)nc3ccccc23)cc1	.	12.6µM	-
CC(C)N1CCc2c(sc(NC(=S)NC(=O)c3ccccc3)c2C#N)C1	-	?	?
SMILES	KinaseGlo FLuc	Gal4-VP16 FLuc	RORg inh
S=C(NCCN1CCOCC1)Nc1ccc(Cl)cc1Cl	-	-	-
S=c1[nH]nc(-c2cc(-c3ccccc3)n[nH]2)n1/N=C/c1ccc(Br)s1	.	?	-
Cn1c(O)c(/C=N/NC(=O)c2cc3ccccc3cc2O)c2ccccc21	.	?	7.9µM
O=C1CCCN1CC(=O)N1CCCC(Nc2cccc(F)c2)C1 (centres undefined)	.	-	-
Cc1nn(CCC(=O)NNC(=S)Nc2ccc(F)cc2)c(C)c1[N+](=O)[O-]	-	-	-
Nc1c2c(=O)oc(-c3ccccc3)cc2nn1-c1ccccc1	-	-	-
Cn1nc(-c2ccc(Cl)cc2)c2cc(C(=O)N3CCN(c4ccccn4)CC3)sc21	-	12.6µM	-
OCCN(Cc1ccccc1)CC(O)COc1ccc2c(c1)OCO2 (centres undefined)	.	-	-
COc1ccc(-c2csc(NC(=O)CN3C(=O)CCC3=O)n2)cc1	-	-	-
COc1cccc(/C=N/NC(=O)c2nnn(-c3nonc3N)c2-c2cccs2)c1	.	-	-
CCCCC(=O)NC1(C(F)(F)F)NC(=O)N(C)C1=O (centres undefined)	.	-	-
COc1cc(/C=N/NC(=O)CCC(=O)NCc2ccccc2)cc(OC)c1OC	-	-	-
COc1ccc(Cl)cc1-n1c(C)ccc1C	-	-	-
CCC(=O)N/C(N)=N/c1nc2ccccc2o1	.	?	12.6µM
CC(C)C[C@H](NC(=O)c1nc[nH]c1C(=O)N1CCN(c2ccccc2)CC1)C(=O)OCc1ccccc1	.	?	5µM
O=S(=O)(c1cccc2cccnc12)N1CCCCC1	.	-	-
COc1ccc(S(=O)(=O)Nc2nnc(Cc3ccc(OC)c(OC)c3)s2)cc1	-	-	-
CCOc1cc(/C=C(\C#N)C(=O)Nc2ccccc2[N+](=O)[O-])ccc1OCc1cccc2ccccc12	-	-	-
CC(=O)OC1CC[C@]2(C)C(CC[C@@]3(C)C2C(=O)C=C2C4C(C)C(C)CC[C@@]4(C(=O)O)CCC23C)C1(C)C (some centres undefined)	-	-	0.63µM
COc1ccc(NC(=O)Nc2ccc3c(c2)CCC3)cc1OC	-	-[10 µM]	-
COc1ccc(C(=O)/C=C/c2ccc(OC(=O)c3cc(OC)c(OC)c(OC)c3)cc2)cc1	-	7.1µM	1.8µM
CCCN(CCC)S(=O)(=O)c1ccc(C(=O)Nc2nnc(-c3cc(OC)cc(OC)c3)o2)cc1	-	0.28µM	0.16µM
Cc1cc(C)nc(-n2nc(C)c(Br)c2Nc2ccc(Br)cc2)n1	-	0.89µM	?
CN(Cc1cn(-c2ccccc2)nc1-c1ccc(Cl)cc1)C(=O)CCC(=O)O	-	-	?
O=C(Nc1cc(Cl)cc2c1[nH]c1cnccc12)c1cccnc1	.	-	-
SMILES	KinaseGlo FLuc	Gal4-VP16 FLuc	RORg inh
COc1cccc(NC(=S)NC(=O)/C=C/c2ccco2)c1	.	?	11.2µM
O=C(NC(=S)Nc1cccc2c(O)cccc12)c1ccco1	.	-	-
CCCN1CCC(NC(=S)Nc2ccc(OC)c(OC)c2)CC1	-	-	-
Cn1ncc(Cl)c1C(=O)N/N=C/c1ccccn1	-	-	-
COCCN1C(=O)N[C@@H](c2ccccc2)[C@@H](C(=O)OC)[C@H]1C	-[7.66 µM]	.	.
Cc1ccc(C(=O)NC(=S)NNC(=O)c2ccccc2[N+](=O)[O-])cc1	-	3.2µM	3.2µM
COc1ccc(-c2cnnc(N/N=C/c3ccc(O)c(O)c3)n2)cc1	-	8.91µM	?
Nc1ccnc(Oc2ccc(F)cc2)c1	-	-	-
CC(=O)NC1=NN(C(C)=O)C(c2ccccn2)S1 (centres undefined)	-	-	-
CC(=O)N1CCc2cc(S(=O)(=O)CCC(=O)Nc3ccccc3F)ccc21	.	-	-
Cc1nnc(C)c2c(C)n(C(C)c3ccccc3)c(C)c12 (centres undefined)	-	-	-
COc1cc(/C=C2/C(=O)N(C)C(=S)N2C)ccc1OCc1cccc(F)c1	.	-	-
c1ccc(-c2nnc3n2CCCC3)cc1	-	-	-
